These results are taken from PubChem BioAssay (EPA / NIEHS).

Calls of active or inactive are those of the source. The calls were made as follows: active = hit-call score of the fitted dose curve at least 0.9, where 1 is the maximum; inactive = score below 0.9.

For assay [1], the target named is Bile acid receptor (Homo sapiens) (UniProt Q96RI1). As to the kind of experiment: ATG_IR1_CIS: Attagene CIS-FACTORIAL HepG2 Assay for human Nuclear Receptor Subfamily 1 Group H Member 4 (NR1H4), IR1 submotif (AID 2282946). To be noted: IR1 reporter transcription, actives raise or lower the signal. Summed up: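 HepG2 cells transiently transfected with multiplexed cis-element reporter units read endogenous transcription factor activity. After 24 h compound exposure, reporter mRNA was quantified by RT-PCR, fluorescent labelling, HpaI digestion and capillary electrophoresis; bidirectional fitting versus DMSO baseline.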

The nature of assay [2]: ATG_GRE_CIS: Attagene CIS-FACTORIAL HepG2 Assay for human Glucocorticoid Response Elements (GRE) (AID 2282947). The following applies: HepG2 GRE cis-reporter, Attagene multiplex mRNA; actives raise or lower the signal. Summed up:
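Reporter transcripts read by RT-PCR with capillary electrophoresis fluorescence after a 24 h chemical exposure of HepG2 cells transiently transfected with multiple cis-element reporter units. Gain or loss fitted against DMSO.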

Assay [3] is described as follows: ATG_ISRE_CIS: Attagene CIS-FACTORIAL HepG2 Assay for human Interferon Regulatory Factor 1 (IRF1) binding to an Interferon-Stimulated Response Element (ISRE) (AID 2282948). To be noted: HepG2 ISRE cis-reporter (Attagene), mRNA transcription readout; actives raise or lower the signal. The gist of the method:
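Multiplexed mRNA reporter readout in human liver HepG2 cells: cis-element-driven reporters transfected, compound added for 24 h, transcripts amplified, fluorescently labelled and sized by capillary electrophoresis; curve fitting bidirectional against DMSO.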

Assay [4] is described as follows: ATG_M_32_CIS: Attagene CIS-FACTORIAL HepG2 Assay for M32 Transcription Factor (Internal Marker) (AID 2282949).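 Also: background control marker of the multiplexed CIS panel rather than a real target.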 To be noted: HepG2 Attagene cis-factorial M32 reporter, mRNA; actives raise or lower the signal. Summed up: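 HepG2 human liver cells transiently transfected with cis-promoter-driven multiple reporter transcription units, dosed 24 h. Reporter mRNA quantified by RT-PCR, FAM-labelled primer extension, HpaI digest and capillary electrophoresis; bidirectional fit versus DMSO baseline.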

The nature of assay [5]: ATG_M_06_CIS: Attagene CIS-FACTORIAL HepG2 Assay for M06 Transcription Factor (Internal Marker) (AID 2282950). To be noted: HepG2 Attagene CIS-FACTORIAL M06 internal marker reporter; actives raise or lower the signal. Summed up: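 One of many multiplexed endpoints: HepG2 reporter mRNA after 24 h dosing, detected by RT-PCR and capillary electrophoresis fluorescence; gain or loss of signal analysed against DMSO.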

The target of assay [6] is Hypoxia-inducible factor 1-alpha (Homo sapiens) (UniProt Q16665). In words: ATG_HIF1a_CIS: Attagene CIS-FACTORIAL HepG2 Assay for human Hypoxia Inducible Factor 1 (HIF1A) (AID 2282951). The following applies: HepG2 Attagene cis-factorial HIF1a reporter transcription; actives raise or lower the signal. The gist of the method:
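Cis-element reporter constructs were transiently transfected into HepG2 cells, which were treated for 24 h; reporter RNA was reverse-transcribed, amplified, labelled and resolved by capillary electrophoresis.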

Assay [7] concerns the target Hepatocyte nuclear factor 6 (Homo sapiens) (UniProt Q9UBC0). In words: ATG_HNF6_CIS: Attagene CIS-FACTORIAL HepG2 Assay for human Hepatocyte Nuclear Factor 6 (HNF6) (AID 2282952). The following applies: HepG2 Attagene cis-factorial HNF6 reporter transcription; actives raise or lower the signal. The gist of the method:
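Endogenous factor activity read in transiently transfected HepG2 via promoter-regulated reporter transcripts. RNA harvested 24 h post-dosing, reverse-transcribed, PCR-amplified, FAM-labelled, HpaI-digested and resolved by capillary electrophoresis; fitted in both directions against DMSO.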

A short description of assay [8]: ATG_MRE_CIS: Attagene CIS-FACTORIAL HepG2 Assay for human Metal Responsive Element (MRE) (AID 2282954). The following applies: HepG2 MRE cis-reporter transcription, Attagene multiplex; actives raise or lower the signal. Summed up:
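Endogenous MRE-dependent transcription read as reporter mRNA in transiently transfected human HepG2 cells at 24 h. RNA reverse-transcribed, PCR-amplified, labelled and resolved by capillary electrophoresis; gain or loss relative to DMSO.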

The target in assay [9] is Paired box protein Pax-6 (Homo sapiens) (UniProt P26367). As to the kind of experiment: ATG_Pax6_CIS: Attagene CIS-FACTORIAL HepG2 Assay for human Paired Box 6 (PAX6) (AID 2282956). The following applies: HepG2 CIS-FACTORIAL PAX6 reporter transcription, RNA readout; actives raise or lower the signal. The gist of the method: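 Fluorescent RT-PCR products separated by capillary electrophoresis report PAX6-linked promoter mRNA in HepG2 cells 24 h post-dose. Curves fitted bidirectionally, DMSO as negative control.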

The nature of assay [10]: ATG_PXRE_CIS: Attagene CIS-FACTORIAL HepG2 Assay for human Pregnane X Receptor Element (PXRE) (AID 2282957). The following applies: HepG2 Attagene CIS-FACTORIAL PXRE reporter, mRNA; actives raise or lower the signal. The gist of the method: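 Reporter transcripts under endogenous PXR-responsive cis-regulation quantified from total RNA of transfected HepG2 cells 24 h post-dosing, via RT-PCR with fluorescent primer extension and capillary electrophoresis. Gain or loss of signal fitted against DMSO baseline.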

Assay [11] can be described thus: ATG_PPRE_CIS: Attagene CIS-FACTORIAL HepG2 Assay for human Peroxisome Proliferator-activated Response Element (PPRE) (AID 2282958). The following applies: HepG2 PPRE cis-element reporter, Attagene transcription factor profiling; actives raise or lower the signal. The gist of the method:
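DMSO served as negative control and baseline for bidirectional curve fitting. Signal came from PPRE-regulated reporter mRNA in HepG2 cells, measured 24 h post-dosing by RT-PCR, 6-FAM primer extension and capillary electrophoresis.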

The nature of assay [12]: ATG_RORE_CIS: Attagene CIS-FACTORIAL HepG2 Assay for human RAR-related Orphan Receptor Element (RORE) (AID 2282959). The following applies: HepG2 Attagene cis-factorial RORE reporter, mRNA; actives raise or lower the signal. Summed up:
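Transfect HepG2 with MRTUs; treat 24 h; extract RNA; RT with oligo(dT); PCR with reporter-specific primers; 6-FAM primer extension; HpaI digest 2 h at 37 C; capillary electrophoresis. Fit vs DMSO, bidirectional.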

Assay [13] in a line: ATG_Sox_CIS: Attagene CIS-FACTORIAL HepG2 Assay for human SRY-box transcription factor (SOX) (AID 2282960). To be noted: HepG2 Attagene cis-factorial SOX reporter, mRNA; actives raise or lower the signal. The gist of the method:
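Fluorescence-labelled cDNA fragments from reporter transcripts, sized by CE, give the signal. Cells: HepG2, transiently transfected with cis-regulated reporter units. Exposure 24 h; DMSO negative control; bidirectional curve fitting.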

The target of assay [14] is Transcription factor Sp1 (Homo sapiens) (UniProt P08047). As to the kind of experiment: ATG_Sp1_CIS: Attagene CIS-FACTORIAL HepG2 Assay for human Specificity Protein 1 (Sp1) (AID 2282961). The following applies: HepG2 Sp1 cis-reporter transcription, actives raise or lower the signal. Summed up:
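Chemicals are dosed onto HepG2 cells transfected with multiple cis-promoter reporter constructs, and after 24 h reporter RNA is reverse-transcribed, PCR-amplified and resolved by capillary electrophoresis for fluorescence quantitation; activity is scored up or down against DMSO.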

Assay [15] is described as follows: ATG_SREBP_CIS: Attagene CIS-FACTORIAL HepG2 Assay for human Sterol Regulatory Element Binding (SREBP) (AID 2282962). The following applies: HepG2 Attagene cis-factorial SREBP reporter, mRNA; actives raise or lower the signal. Summed up:
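Endogenous factor activity is measured in HepG2 through multiplexed reporter units under cis-element control. Following a 24 h incubation, reporter transcripts are reverse-transcribed, PCR-amplified and sized by capillary electrophoresis; activity is fitted in both directions relative to DMSO.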

Assay [16] addresses Signal transducer and activator of transcription 3 (Homo sapiens) (UniProt P40763). As to the kind of experiment: ATG_STAT3_CIS: Attagene CIS-FACTORIAL HepG2 Assay for human Signal Transducer and Activator of Transcription 3 (STAT3) (AID 2282963). To be noted: HepG2, Attagene cis-factorial STAT3 reporter transcription; actives raise or lower the signal. The gist of the method: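 Readout is reporter transcript quantified by RT-PCR and capillary electrophoresis, with 6-FAM primer extension and HpaI digestion. Total RNA is taken 24 h after dosing transiently transfected HepG2 carrying cis-regulated reporter units. Bidirectional fit against DMSO.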

Assay [17] is described as follows: ATG_TA_CIS: Attagene CIS-FACTORIAL HepG2 Assay for human TA Basal Promoter (AID 2282964). The following applies: HepG2 Attagene CIS-factorial TA basal promoter reporter; actives raise or lower the signal. Summed up: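 Transient MRTU transfection of HepG2 preceded 24 h compound exposure. Reporter mRNA levels were then read by RT-PCR with capillary electrophoresis, and this background-control endpoint was fitted bidirectionally to DMSO.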

For assay [18], the target named is Heat shock factor protein 1 (Homo sapiens) (UniProt Q00613). As to the kind of experiment: ATG_HSE_CIS: Attagene CIS-FACTORIAL HepG2 Assay for human Heat Shock Transcription Factor 1 (HSE) (AID 2282953). To be noted: HepG2 HSE cis-reporter, Attagene RNA transcription; actives raise or lower the signal. Summed up: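 Using HepG2 with transfected cis-driven reporter constructs, compound effects on endogenous factor activity are scored as reporter mRNA change at 24 h. Detection: RT-PCR, HpaI digestion, capillary electrophoresis; bidirectional fitting to DMSO.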

Assay [19] can be described thus: ATG_PBREM_CIS: Attagene CIS-FACTORIAL HepG2 Assay for human Phenobarbital-responsive Enhancer Module (PBREM) (AID 2282955). To be noted: HepG2 PBREM cis-reporter, Attagene multiplexed transcription; actives raise or lower the signal. The gist of the method: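 Multiplexed cis-reporter readout in human hepatoma HepG2 cells; PBREM-regulated transcript quantified after 24 h exposure by fluorescent RT-PCR fragment analysis. Signal changes up or down fitted relative to DMSO.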

Assay [20] can be described thus: ATG_TCF_b_cat_CIS: Attagene CIS-FACTORIAL HepG2 Assay for human T-Cell-Factor with beta-catenin (TCF/b-cat) (AID 2282965). To be noted: HepG2 TCF/beta-catenin cis-reporter transcription, actives raise or lower the signal. Summed up:
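Endogenous transcription factor activity is captured through cis-promoter reporter constructs transiently introduced into human HepG2 liver cells. Induced reporter mRNA is measured after 24 h and fitted bidirectionally relative to DMSO.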

Sequence of Heat shock factor protein 1 (Homo sapiens) (Q00613 whole entry, looked up): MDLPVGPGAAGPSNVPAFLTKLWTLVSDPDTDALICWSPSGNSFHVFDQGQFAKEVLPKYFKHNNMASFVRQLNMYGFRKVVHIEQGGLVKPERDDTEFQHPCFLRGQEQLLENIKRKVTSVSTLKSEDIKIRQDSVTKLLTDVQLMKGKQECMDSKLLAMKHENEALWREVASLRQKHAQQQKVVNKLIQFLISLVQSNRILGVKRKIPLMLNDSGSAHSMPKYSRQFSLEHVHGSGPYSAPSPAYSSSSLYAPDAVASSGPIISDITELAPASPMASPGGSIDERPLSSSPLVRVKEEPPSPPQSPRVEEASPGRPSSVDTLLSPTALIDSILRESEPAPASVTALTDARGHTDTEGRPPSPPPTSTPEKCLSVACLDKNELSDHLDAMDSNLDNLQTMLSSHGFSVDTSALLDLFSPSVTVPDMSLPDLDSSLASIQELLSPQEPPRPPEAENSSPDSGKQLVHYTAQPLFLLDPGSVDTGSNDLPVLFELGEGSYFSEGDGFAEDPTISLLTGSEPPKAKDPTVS
Sequence of Bile acid receptor (Homo sapiens) (Q96RI1 whole entry, looked up): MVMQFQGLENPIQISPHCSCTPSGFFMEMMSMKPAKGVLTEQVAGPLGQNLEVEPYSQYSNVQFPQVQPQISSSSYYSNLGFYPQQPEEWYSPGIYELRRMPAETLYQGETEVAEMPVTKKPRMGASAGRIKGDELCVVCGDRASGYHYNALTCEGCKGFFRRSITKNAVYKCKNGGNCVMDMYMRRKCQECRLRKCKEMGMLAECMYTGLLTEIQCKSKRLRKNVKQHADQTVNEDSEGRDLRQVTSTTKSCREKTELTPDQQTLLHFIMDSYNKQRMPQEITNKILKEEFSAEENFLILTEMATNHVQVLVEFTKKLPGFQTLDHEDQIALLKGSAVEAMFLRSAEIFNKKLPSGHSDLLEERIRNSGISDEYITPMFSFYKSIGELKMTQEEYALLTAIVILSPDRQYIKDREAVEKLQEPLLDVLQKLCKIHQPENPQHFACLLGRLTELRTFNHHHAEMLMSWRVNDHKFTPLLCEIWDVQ
Sequence of Signal transducer and activator of transcription 3 (Homo sapiens) (P40763 whole entry, looked up): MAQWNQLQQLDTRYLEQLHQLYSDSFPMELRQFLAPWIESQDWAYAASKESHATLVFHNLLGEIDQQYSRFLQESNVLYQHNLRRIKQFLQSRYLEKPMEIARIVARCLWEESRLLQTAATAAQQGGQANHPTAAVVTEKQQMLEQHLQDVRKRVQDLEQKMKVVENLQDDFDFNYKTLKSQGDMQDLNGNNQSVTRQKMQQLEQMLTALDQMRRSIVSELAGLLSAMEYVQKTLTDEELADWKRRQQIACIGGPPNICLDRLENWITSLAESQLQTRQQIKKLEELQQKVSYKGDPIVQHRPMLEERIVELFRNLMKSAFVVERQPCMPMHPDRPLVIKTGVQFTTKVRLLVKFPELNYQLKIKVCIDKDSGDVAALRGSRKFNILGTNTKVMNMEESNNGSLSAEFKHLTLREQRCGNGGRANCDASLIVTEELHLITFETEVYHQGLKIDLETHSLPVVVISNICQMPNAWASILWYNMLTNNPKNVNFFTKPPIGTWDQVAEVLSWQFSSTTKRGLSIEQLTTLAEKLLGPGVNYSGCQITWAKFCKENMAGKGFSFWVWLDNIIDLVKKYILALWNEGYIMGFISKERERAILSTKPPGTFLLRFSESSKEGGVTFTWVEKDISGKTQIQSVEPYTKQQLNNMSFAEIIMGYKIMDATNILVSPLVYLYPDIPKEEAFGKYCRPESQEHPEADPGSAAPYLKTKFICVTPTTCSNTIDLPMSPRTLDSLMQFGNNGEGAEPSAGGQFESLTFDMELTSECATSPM
Sequence of Transcription factor Sp1 (Homo sapiens) (P08047 whole entry, looked up): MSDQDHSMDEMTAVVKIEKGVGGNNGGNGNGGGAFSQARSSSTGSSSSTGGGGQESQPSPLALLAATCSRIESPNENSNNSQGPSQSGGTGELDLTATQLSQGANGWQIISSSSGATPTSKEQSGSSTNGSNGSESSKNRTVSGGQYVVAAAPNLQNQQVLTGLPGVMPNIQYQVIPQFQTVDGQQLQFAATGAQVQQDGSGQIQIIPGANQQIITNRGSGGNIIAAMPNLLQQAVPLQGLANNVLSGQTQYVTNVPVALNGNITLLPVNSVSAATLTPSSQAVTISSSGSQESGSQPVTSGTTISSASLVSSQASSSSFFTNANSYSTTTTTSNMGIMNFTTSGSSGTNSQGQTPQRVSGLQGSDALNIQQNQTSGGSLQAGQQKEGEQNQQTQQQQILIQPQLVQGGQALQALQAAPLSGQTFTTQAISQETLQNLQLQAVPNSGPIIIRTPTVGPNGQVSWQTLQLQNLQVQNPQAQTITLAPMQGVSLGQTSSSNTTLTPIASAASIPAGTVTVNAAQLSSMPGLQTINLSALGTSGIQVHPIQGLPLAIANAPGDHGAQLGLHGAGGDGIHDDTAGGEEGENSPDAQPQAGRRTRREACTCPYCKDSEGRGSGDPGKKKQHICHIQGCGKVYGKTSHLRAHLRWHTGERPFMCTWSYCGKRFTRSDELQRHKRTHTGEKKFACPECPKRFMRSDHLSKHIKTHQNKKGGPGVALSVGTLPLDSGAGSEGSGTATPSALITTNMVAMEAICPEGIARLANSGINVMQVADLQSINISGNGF
Sequence of Paired box protein Pax-6 (Homo sapiens) (P26367 whole entry, looked up): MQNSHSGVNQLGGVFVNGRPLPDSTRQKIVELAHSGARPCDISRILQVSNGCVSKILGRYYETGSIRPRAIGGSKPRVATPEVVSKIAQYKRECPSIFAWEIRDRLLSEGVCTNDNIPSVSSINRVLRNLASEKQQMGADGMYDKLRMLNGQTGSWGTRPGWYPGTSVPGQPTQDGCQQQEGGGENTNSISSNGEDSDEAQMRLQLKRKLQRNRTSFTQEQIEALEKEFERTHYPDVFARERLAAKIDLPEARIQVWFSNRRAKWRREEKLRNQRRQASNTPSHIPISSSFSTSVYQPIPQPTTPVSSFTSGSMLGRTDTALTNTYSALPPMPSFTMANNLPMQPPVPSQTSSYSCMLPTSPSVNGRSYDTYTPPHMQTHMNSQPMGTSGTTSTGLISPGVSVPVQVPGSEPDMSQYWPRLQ
Sequence of Hepatocyte nuclear factor 6 (Homo sapiens) (Q9UBC0 whole entry, looked up): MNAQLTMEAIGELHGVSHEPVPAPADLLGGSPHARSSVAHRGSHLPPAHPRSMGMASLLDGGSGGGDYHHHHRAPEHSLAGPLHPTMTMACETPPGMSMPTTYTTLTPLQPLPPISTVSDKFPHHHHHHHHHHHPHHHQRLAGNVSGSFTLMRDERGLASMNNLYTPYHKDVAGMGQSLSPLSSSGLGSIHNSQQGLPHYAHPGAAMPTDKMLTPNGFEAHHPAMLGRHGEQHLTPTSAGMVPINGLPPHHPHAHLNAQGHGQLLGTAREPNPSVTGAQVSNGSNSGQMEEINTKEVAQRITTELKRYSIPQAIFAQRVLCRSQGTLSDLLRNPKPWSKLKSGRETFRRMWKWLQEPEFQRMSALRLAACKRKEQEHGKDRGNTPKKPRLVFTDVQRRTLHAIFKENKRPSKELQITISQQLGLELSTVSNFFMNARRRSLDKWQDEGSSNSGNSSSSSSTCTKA
Sequence of Hypoxia-inducible factor 1-alpha (Homo sapiens) (Q16665 whole entry, looked up): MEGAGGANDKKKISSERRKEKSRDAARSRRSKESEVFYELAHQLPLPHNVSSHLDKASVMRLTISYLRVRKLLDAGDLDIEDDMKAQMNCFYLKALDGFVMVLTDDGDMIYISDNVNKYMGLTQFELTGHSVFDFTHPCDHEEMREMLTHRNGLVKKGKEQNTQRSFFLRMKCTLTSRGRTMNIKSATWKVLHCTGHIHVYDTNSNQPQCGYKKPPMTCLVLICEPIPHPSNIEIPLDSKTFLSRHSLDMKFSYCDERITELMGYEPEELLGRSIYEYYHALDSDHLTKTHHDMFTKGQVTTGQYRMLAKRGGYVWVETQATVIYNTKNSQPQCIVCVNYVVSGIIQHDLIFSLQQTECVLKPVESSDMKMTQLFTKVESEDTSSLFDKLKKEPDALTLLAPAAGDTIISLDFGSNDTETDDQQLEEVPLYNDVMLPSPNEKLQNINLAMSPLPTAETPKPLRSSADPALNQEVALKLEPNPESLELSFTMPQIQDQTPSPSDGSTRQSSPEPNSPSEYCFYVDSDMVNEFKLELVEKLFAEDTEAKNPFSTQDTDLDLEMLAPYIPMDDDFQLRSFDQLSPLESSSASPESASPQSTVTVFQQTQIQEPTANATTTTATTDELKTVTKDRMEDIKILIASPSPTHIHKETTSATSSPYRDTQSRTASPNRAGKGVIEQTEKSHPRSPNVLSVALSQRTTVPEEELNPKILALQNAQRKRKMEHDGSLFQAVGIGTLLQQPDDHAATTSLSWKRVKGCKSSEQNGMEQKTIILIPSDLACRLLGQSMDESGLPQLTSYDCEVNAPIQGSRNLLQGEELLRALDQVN

As for `O=C(O)c1ccc(O)cc1`, the outcome in [1], in assay [2], in [3], in [4], in assay [5] and in assay [6] was inactive. For the same molecule, the molecule was classed as inactive in [7], in [8], in [9], in assay [10], in assay [11] and in [12]. Also, the molecule was classed as inactive in [13], in assay [14], in [15], in [16] and in assay [17].

Turning to `Cc1ccc(S(=O)(=O)Oc2ccc(N=Nc3ccc(-c4ccc(N=Nc5c(O)ccc6cc(S(=O)(=O)O)cc(S(=O)(=O)O)c56)c(C)c4)cc3C)cc2)cc1`, the call in assay [1], in [2], in assay [3], in [4], in assay [5] and in assay [6] was inactive. Moreover, the outcome in [18], in assay [8], in assay [19], in [9], in assay [11] and in assay [13] was inactive. The result in [14], in assay [15], in assay [16], in [17] and in [20] was inactive. Further, the AC50 – broadly, the concentration giving half of the maximal activity seen – in assay [10] was 4.91 µM (active).

As for `CC(C=O)Cc1ccc(C(C)(C)C)cc1` (stereo unspecified), the call in assay [1], in assay [2], in assay [3], in assay [4], in assay [6] and in assay [7] was inactive. Besides, the call in assay [18], in [8], in assay [19], in [9], in assay [11] and in assay [12] was inactive. For the same molecule, the outcome in assay [13], in [14], in [15], in [16], in assay [17] and in assay [20] was inactive. In addition, the AC50 in [10] is 27.6 µM (active).

Take `O=C(Nc1ccc([N+](=O)[O-])cc1)Nc1ccc([N+](=O)[O-])cc1` (tested in a mixture with another compound): the molecule was classed as inactive in assay [1], in assay [2], in assay [3], in assay [4], in [5] and in assay [7]. The call in [18], in assay [8], in assay [9], in assay [10], in [12] and in [13] was inactive. For the same molecule, the call in assay [14], in assay [15], in assay [16], in assay [17] and in assay [20] was inactive.
